High-throughput results as filed in PubChem.
Sampled rows, rich in hits. Any-hit rate of the full collection: about 3.2%.
NRP1-CendR mod = NRP-1/CendR interaction modulation. O14786. FAM-RPARPAR peptide binding to NRP-1, fluorescence polarization. inhibition, % at 25 µM. 0.85% of 360,000 active. AID 602438;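 active = inhibition or corrected inhibition above about 18%, plus a signal ratio from 0.5 to 1.5, limit read from the data, passing the limit was not always enough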
MEKK2wt PB1 HTS = raises or lowers MEK5 binding to wildtype human MEKK2 PB1 domain | Q9Y2U5 | bead flow cytometry, Alexa488-MEK5 binding to MEKK2 WT; actives lie on both sides | binding response (% of control), % at 10 µM | 1.1% of 290,000 active | AID 1531; in the data active = binding response below about 67% or above about 130%
SKN-1 block = blocks SKN-1 activity in C. elegans. 0.49% of 360,000 active. inhibition, % at 21.8 µM. AID 624304. C. elegans VP596 Pgst-4::GFP/RFP ratio, acrylamide-induced, 24 h;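 active = interference check ratio from 0.5 to 1.5 plus GFP to RFP signal ratio inhibition reaching or exceeding a fixed threshold, cut at about 30% in these data, passing the limit was not always enough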
MEKK3 PB1 HTS = MEKK3-MEK5 PB1 interaction, increase or decrease. Q99759. bead-based flow cytometry, Alexa488-MEK5 binding to MEKK3; actives lie on both sides; 0 = blocked by unlabeled MEK5, 100 = vehicle. binding response (% of control), % at 10 µM. 1.4% of 290,000 active;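 active = binding response more than 3 SD above or below the average of its plate-row segment, actives on both sides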;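 also: Alexa488 bead fluorescence after subtracting the streptavidin-only scavenger bead signal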
Target sequence (Q99759 whole entry, looked up): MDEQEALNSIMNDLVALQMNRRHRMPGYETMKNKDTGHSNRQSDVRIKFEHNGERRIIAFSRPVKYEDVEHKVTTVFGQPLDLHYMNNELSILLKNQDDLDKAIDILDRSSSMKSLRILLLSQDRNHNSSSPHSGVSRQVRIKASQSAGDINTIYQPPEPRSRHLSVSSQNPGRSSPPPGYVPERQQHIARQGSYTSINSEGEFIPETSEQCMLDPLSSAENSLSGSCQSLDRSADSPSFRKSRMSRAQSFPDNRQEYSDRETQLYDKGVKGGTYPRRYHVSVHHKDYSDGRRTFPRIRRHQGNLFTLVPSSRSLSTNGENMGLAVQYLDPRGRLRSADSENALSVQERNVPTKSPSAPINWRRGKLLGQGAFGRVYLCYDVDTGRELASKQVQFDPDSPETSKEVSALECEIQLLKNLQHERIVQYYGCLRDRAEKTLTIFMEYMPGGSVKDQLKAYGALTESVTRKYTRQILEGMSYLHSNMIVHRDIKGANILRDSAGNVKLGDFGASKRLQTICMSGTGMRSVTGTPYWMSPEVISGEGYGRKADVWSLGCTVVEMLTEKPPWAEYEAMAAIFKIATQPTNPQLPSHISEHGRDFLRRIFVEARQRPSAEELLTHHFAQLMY
MEKK2mut PB1 HTS = signal of MEK5 binding to mutant human MEKK2 PB1 domain; 0.35% of 290,000 active; bead flow cytometry, Alexa488-MEK5 binding to MEKK2 mutant; percent response, % at 10 µM; in the data active = percent response above about 24%, passing the limit was not always enough
* = called active by the depositor.

O=C(CN1C2CCCC1CC(NC(=O)C1CCCCC1)C2)Nc1ccccc1 (stereo not drawn) was read as NRP1-CendR mod -2, MEKK2wt PB1 HTS 95, SKN-1 block 15, MEKK3 PB1 HTS 96 and MEKK2mut PB1 HTS 0.
Cc1ccc2nc(N=C(N)N)nc(C)c2c1 was read as NRP1-CendR mod -3, MEKK2wt PB1 HTS 93, SKN-1 block 7, MEKK3 PB1 HTS 82 and MEKK2mut PB1 HTS -7.
`O=C(NC1CCCCC1)c1cccnc1Sc1ccccc1Cl` gave NRP1-CendR mod 3, MEKK2wt PB1 HTS 96, SKN-1 block 17, MEKK3 PB1 HTS 98 and MEKK2mut PB1 HTS 0.
Cc1ccc(C)c(N2CCN(CCCNC(=O)CCC(=O)N3CCOc4ccc(Cl)cc43)CC2)c1 was read as MEKK2wt PB1 HTS 150*, MEKK3 PB1 HTS 107 and MEKK2mut PB1 HTS 16.
Screening CC(C)(C)Nc1c(C2CCNCC2)nc2c(OCc3ccccc3)cccn12 returned NRP1-CendR mod 2 and SKN-1 block 9.
Cc1cc(NC(=O)CS(=O)c2cn(Cc3cccc(Cl)c3)c3ccccc23)no1 (stereo not drawn) was read as NRP1-CendR mod -8 and SKN-1 block 8.
`COCCC(=O)N1CCC(Oc2ccc(C(=O)NCCn3cccn3)cc2)CC1` gave NRP1-CendR mod 36*, MEKK2wt PB1 HTS 99, SKN-1 block 4, MEKK3 PB1 HTS 101 and MEKK2mut PB1 HTS -4.
`CCCC(NCC(O)COc1ccc(-c2ccccc2)cc1)c1ccccc1` (stereo not drawn) gave NRP1-CendR mod 5, MEKK2wt PB1 HTS 123, SKN-1 block 58*, MEKK3 PB1 HTS 100 and MEKK2mut PB1 HTS 2.
Screening O=C(Nc1ccc(Oc2ccccc2)cc1)c1ccc2nc([C@@H]3O[C@H](CO)[C@H](O)[C@H](O)[C@H]3O)[nH]c2c1 returned NRP1-CendR mod 0 and SKN-1 block 6.
Screening O=C(NCCC1=CCCCC1)NC1CCCCC1 returned NRP1-CendR mod -4, MEKK2wt PB1 HTS 105, SKN-1 block 55*, MEKK3 PB1 HTS 101 and MEKK2mut PB1 HTS 6.
For CCn1c(=O)c(C)nn2c3ccccc3nc12 the results were NRP1-CendR mod 4, MEKK2wt PB1 HTS 99, SKN-1 block 35*, MEKK3 PB1 HTS 100 and MEKK2mut PB1 HTS -4.
COc1ccc(C(=O)N/C(=C\c2ccc(SC)cc2)C(=O)NCCCn2ccnc2)cc1OC was read as NRP1-CendR mod 17 and SKN-1 block 11.
Screening Cc1ccc(C(=O)CC(C(=O)O)n2cncn2)cc1 (stereo not drawn) returned NRP1-CendR mod -11, MEKK2wt PB1 HTS 102, SKN-1 block -13, MEKK3 PB1 HTS 101 and MEKK2mut PB1 HTS -3.
C[C@@H](c1ccccc1)N1C[C@@H](COCc2ccccc2)Oc2cc(N3CC[C@@H](N(C)C)C3)ccc2S1(=O)=O was read as NRP1-CendR mod 25* and SKN-1 block 9.
For CC(Oc1ccccc1)C(=O)Nc1cccc([N+](=O)[O-])c1 (stereo not drawn) the results were NRP1-CendR mod 9, MEKK2wt PB1 HTS 91, SKN-1 block -8, MEKK3 PB1 HTS 95 and MEKK2mut PB1 HTS -7.
`CC1CCN(C(C)C(=O)Nc2ccccc2-c2ccccc2)CC1` (stereo not drawn) gave NRP1-CendR mod 14, MEKK2wt PB1 HTS 97, SKN-1 block 44*, MEKK3 PB1 HTS 97 and MEKK2mut PB1 HTS -5.
`CCOC(=O)C[C@H]1c2ccc(C(F)(F)F)cc2S(=O)(=O)N1C(C)(C)C` gave NRP1-CendR mod 22*, MEKK2wt PB1 HTS 105, SKN-1 block 3, MEKK3 PB1 HTS 102 and MEKK2mut PB1 HTS 4.
CCOC(=O)c1sc(Nc2ccccc2Cl)nc1C was read as NRP1-CendR mod 6, MEKK2wt PB1 HTS 106, SKN-1 block 32, MEKK3 PB1 HTS 102 and MEKK2mut PB1 HTS 1.
For C=CCN1C(=O)C2(NNc3ccccc3O2)c2ccccc21 (stereo not drawn) the results were NRP1-CendR mod -112, MEKK2wt PB1 HTS 95, SKN-1 block -11, MEKK3 PB1 HTS 95 and MEKK2mut PB1 HTS 1.
CN(C)C(CNC(=O)c1cc(S(=O)(=O)N(C)Cc2ccccc2)ccc1Cl)c1ccco1 (stereo not drawn) was read as NRP1-CendR mod 7 and SKN-1 block 5.
